Rows were chosen to be rich in hits. Some 2.4% of all compounds tested hit in one or more screens of this group.
D2 PAM-1: HTS Assay for Positive Allosteric Modulators of the Human D2 Dopamine Receptor: Primary Screen for Potentiators. D(2) dopamine receptor (Homo sapiens), P14416. HEK293 T-REx D2, calcium flux, EC20 dopamine potentiation. potentiation, % at 10 µM. 0.34% of 340,000 active;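 active = potentiation over 3 SD above the plate norm, cut at about 30% in these data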; also: 0% is about no effect
Target sequence (P14416 whole entry, looked up): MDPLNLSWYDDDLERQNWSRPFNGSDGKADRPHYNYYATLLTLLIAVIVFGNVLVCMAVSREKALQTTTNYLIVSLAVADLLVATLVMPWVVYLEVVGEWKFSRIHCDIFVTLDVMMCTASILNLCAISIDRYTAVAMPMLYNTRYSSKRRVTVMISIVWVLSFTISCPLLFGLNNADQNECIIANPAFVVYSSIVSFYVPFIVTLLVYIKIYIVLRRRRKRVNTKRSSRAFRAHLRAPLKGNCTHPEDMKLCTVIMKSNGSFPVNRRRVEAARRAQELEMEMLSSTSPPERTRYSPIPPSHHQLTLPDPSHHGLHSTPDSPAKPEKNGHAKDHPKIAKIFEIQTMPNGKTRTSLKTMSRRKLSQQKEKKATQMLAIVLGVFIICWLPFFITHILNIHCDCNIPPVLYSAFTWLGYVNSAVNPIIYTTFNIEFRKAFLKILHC
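Primary screen. Calcium kinetics in induced HEK293 T-REx D2 cells: compound pre-addition 180 s, EC20 dopamine, 180 s more.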
D2 ag-1: Beta-Arrestin HTS for Positive Allosteric Modulators of the Human D2 Dopamine Receptor: Agonists; D(2) dopamine receptor (Homo sapiens), P14416; DiscoveRx PathHunter D2 beta-arrestin, luminescence, 90 min; 100% = 57 uM dopamine signal; activation, % (test concentration not listed); 0.084% of 360,000 active; AID 624465, 2012; in the data active = activation above about 40%; inconclusive = between about 15% and that limit
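Agonist mode: compounds alone added to overnight-plated D2 PathHunter cells for 90 min at 37 C, with 57 uM final dopamine (EC100) defining full response. Beta-arrestin recruitment detected by chemiluminescent reagent, read after 1 h at ambient temperature.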
D2 PAM-2: Beta-Arrestin HTS for Positive Allosteric Modulators of the Human D2 Dopamine Receptor: Potentiators. DiscoveRx D2 beta-arrestin cells, luminescence, 90 min; 100% = 57 uM dopamine signal. potentiation, % (concentration not given with the values). 0.23% of 360,000 active. AID 624464, 2012. D(2) dopamine receptor (Homo sapiens), P14416; in the data active = potentiation above about 50%; inconclusive = mostly about 30% to 49%
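PathHunter D2 cells, attached overnight at 37 deg C, received compound in DMSO plus dopamine at EC20 (50 nM final) for 90 min at 37 deg C. Beta-arrestin recruitment was read as luminescence after 1 h with detection reagent at ambient temperature.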
D2 antagonist: HTS Assay for Allosteric Antagonists of the Human D2 Dopamine Receptor: Primary Screen for Antagonists; AID 485344, 2010; HEK293 TREx D2 cells, calcium flux, dopamine EC80; D(2) dopamine receptor (Homo sapiens), P14416; 2% of 340,000 active; inhibition, % at 10 µM; in the data active = inhibition above about 30%; inactive = below that, where a call was filed; also: 0% is about no effect
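Cells plated overnight at 30 C with tetracycline; no-wash calcium dye, 30–90 min RT; 10 s baseline; compound pinned; 180 s read; EC80 dopamine added; another 180 s read.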
D2 ag-2: HTS Assay for Allosteric Agonists of the Human D2 Dopamine Receptor: Primary Screen for Agonists; activation, % at 2 µM; 0.53% of 340,000 active; AID 485358, 2010; HEK293 T-REx D2 cells, calcium flux agonist mode;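 active = activation over 3 SD above normal in the single-dose calcium agonist read, cut at about 30% in these data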; also: 0% is about no effect
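In this primary screen, compounds producing a positive calcium signal within 180 s of addition to tetracycline-induced, force-coupled HEK293 Trex D2 cells are flagged; cells are dye-loaded with a no-wash calcium kit beforehand.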
* marks the source's active call; other numbers are inactive results; ? = inconclusive; . = no result shown.

SMILES | D2 PAM-1 | D2 ag-1 | D2 PAM-2 | D2 antagonist | D2 ag-2
Cc1ccc(CNc2ccc(-c3nc(-c4ccccn4)no3)cc2[N+](=O)[O-])cc1 | 3 | . | . | . | .
CC(C)CCn1c(O)c(N=NC(=O)c2ccco2)c2ccccc21 | -2 | -3 | -7 | 31* | 3
COc1cccc(CNC(=O)CCCn2ncn3c(cc4occc43)c2=O)c1OC | 4 | . | . | . | 0
Cc1ccc(-c2nsc(NC(=O)c3oc4cc(C)c(Cl)cc4c3C)n2)cc1 | . | . | . | . | 1
CCCOc1ccccc1C(=O)N(Cc1cccc(Br)c1)C1CCS(=O)(=O)C1 (stereo not given) | 1 | 2 | 3 | 47* | 1
CC(Oc1ccc(F)cc1)C(=O)N1CCC(c2nc3ccccc3s2)CC1 (stereo not given) | . | . | . | . | -1
OCCCN1CCN(CCCOc2ccccc2-c2ccccc2)CC1 | -29 | -5 | -33 | 53* | 0
O=c1cc(N2CCN(Cc3ccccc3)CC2)[nH]c(=O)n1-c1ccc(Br)cc1 | 0 | -1 | -4 | 38* | 1
Cc1ccc(S(=O)(=O)Nc2ccc3c(c2)nc(CCN2CCOCC2)n3C)cc1 | -5 | 2 | -17 | 5 | -2
COc1cccc(/C=N/NC(=O)CNC(=O)c2cccnc2)c1O | -2 | -1 | 0 | 3 | 1
CCN(CC)CCn1c2ccccc2c2nc3ccccc3nc21 | -8 | -4 | -28 | -3 | 0
COc1cccc2cc(C(C)N(CCCN3CCOCC3)C(=S)Nc3cccc(C)c3)oc12 (stereo not given) | -13 | -6 | -16 | 14 | -1
CCOc1cccc(-c2c(C(=O)N/N=C/c3ccncc3)nnn2-c2nonc2N)c1 | 0 | 4 | 0 | -3 | -1
CC1CC(C)CN(CCOCCSc2ccc(Cl)cc2)C1 (stereo not given) | -25 | 1 | -5 | 65* | -1
CCOC(=O)c1ccc(N2C(=O)c3[nH]nc(-c4ccc(C)cc4)c3C2c2ccc(O)c(OCC)c2)cc1 (stereo not given) | -2 | . | . | . | 0
COc1ccc(N2CCN(C(=O)Nc3ccc(S(=O)(=O)N(C)C)cc3)CC2)cc1 | 1 | -4 | -2 | 41* | 0
Cc1cc(C)c(N=Cc2c(O)n(-c3nccs3)c(=O)c3ccccc23)c(C)c1 | -27 | -3 | -33 | 41* | 1
CCN(CC)c1ccc2cc(C=O)c(=O)oc2c1 | -6 | -2 | -13 | -46 | 65*
CC(C)(C)OC(=O)N1CCC(c2c(C(=O)N3CCN(c4ccccn4)CC3)cnn2-c2ccc(F)cc2F)CC1 | 4 | . | . | . | -1
COc1ccc(C2C(=O)N(C3CCCCC3)CC(=O)N2CCC2=CCCCC2)cc1 (stereo not given) | -21 | . | . | . | 0
COc1ccc(NC(=O)c2cccn2-c2nnc(N3CCCCC3)s2)cc1 | -20 | . | . | . | 0
CSc1nsc2nc(=O)c(/C=C3\C(C)=Nc4ccc(C)cc43)c(N)n12 | . | -5 | -5 | 4 | 1
COc1cc(C2Nc3cccc4cccc(c34)N2)ccc1O | -2 | 9 | -6 | 4 | 0
CC(C)/C=C1\CC/C(=C\c2ccc(N(C)C)cc2)C1=O | -7 | -4 | -4 | 27 | 92*
O=C(CSc1ccc(Br)cc1)Nc1cccc(S(=O)(=O)N2CCOCC2)c1 | -8 | 1 | 5 | 14 | 0
SMILES | D2 PAM-1 | D2 ag-1 | D2 PAM-2 | D2 antagonist | D2 ag-2
CC1Cc2ccccc2N1C(=O)C12CCC(C)(C(=O)C1)C2(C)C (stereo not given) | . | 0 | -15 | 32* | 1
Cc1csc2c(NC3CCN(Cc4ccccc4)CC3)ncnc12 | -24 | -1 | -4 | 89* | -1
CC(C)(C)C(=O)NC(=S)NNC(=O)c1ccncc1 | -7 | -1 | -2 | 12 | -1
CCS(=O)(=O)c1nc(S(=O)(=O)c2ccc(C)cc2)c(NCc2ccccc2Cl)s1 | 6 | . | . | . | 1
O=C(NCc1cccc(F)c1)c1ccc(-n2cnc3cccnc32)cc1 | 11 | . | . | . | -1
O=C(c1cc(S(=O)(=O)N2CCOCC2)ccc1Cl)N1CCN(c2ccccn2)CC1 | -7 | 3 | 1 | -3 | 0
O=C(NC1CC1)C1CCN(S(=O)(=O)c2ccc(Cl)cc2)CC1 | 6 | 1 | -5 | 32* | 0
COc1ccc(CCNC(=O)COc2ccc(S(=O)(=O)NC3CCCCC3)cc2Cl)cc1 | 34* | 3 | -2 | -6 | 1
O=S(=O)(c1ccc(Cl)cc1)c1nc(-c2ccco2)oc1SCc1ccc(F)cc1 | 22 | . | . | . | 4
COc1ccc(CCNC(=O)CSc2nc3[nH]ncc3c(=O)n2-c2ccccc2OC)cc1OC | 9 | -1 | 7 | 37* | 3
CC1(C)C(c2cccs2)=[N+]([O-])C2(CCCCC/C2=N\O)N1O (stereo not given) | 12 | 5 | ? | 5 | -1
CN1c2ccccc2C(C)(C)C12C=Nc1c(ccc3ccccc13)O2 (stereo not given) | 1 | ? | 87* | 34* | 0
Cc1sc(NC(=S)NC(=O)c2ccco2)c(C(N)=O)c1C | 4 | -3 | -3 | -6 | 0
CCN1CCCC1CNC(=O)c1cc([N+](=O)[O-])c(N(C)C)cc1OC (stereo not given) | -38 | -4 | -4 | 75* | 0
CCOC(=O)CNC(=O)CSc1nnc(-c2ccc(OC)cc2)n1CC | 9 | -1 | -10 | 35* | 1
CN1CCN(c2oc(-c3ccccc3Cl)nc2S(=O)(=O)c2ccccc2)CC1 | -21 | -4 | -50 | 79* | 1
O=C(NCC(c1cccnc1)N1CCN(c2ccccc2)CC1)OCc1ccccc1 (stereo not given) | 31* | 5 | -4 | -3 | 0
CN(c1ccccc1)S(=O)(=O)c1cccc(NC(=O)CN2CCc3ccccc3C2)c1 | -13 | ? | 16 | 33* | 28
COc1ccc(Nc2oc(-c3cccs3)nc2C#N)cc1 | 11 | 8 | 62* | -8 | 0
CCCN1CCc2c(sc(NC(=O)c3ccc(S(=O)(=O)N(C)c4ccccc4)cc3)c2C(N)=O)C1 | 0 | -7 | -12 | -4 | 78*
O=C(c1ccc(Cl)cc1)N1CCN(c2cccc3[nH]ccc23)CC1 | 2 | -4 | -6 | 9 | 6
Cc1[nH]nc2c1C(c1ccc(F)cc1)C1=C(CC(C)(C)CC1=O)N2 (stereo not given) | 30* | -2 | -13 | 19 | 23
COc1ccc(Cl)cc1C(=O)NNC(=O)COC(=O)CCN=C1NS(=O)(=O)c2ccccc21 | -1 | -20 | -53 | 30* | -1
COC(=O)c1c(NC(=O)c2cc(=O)c3cc(C)cc(C)c3o2)sc2c1CCC2 | 8 | . | . | . | 0

Compound activity deposited in PubChem BioAssay by National Center for Advancing Translational Sciences (NCATS).
